Among the data in PubChem BioAssay (EPA / NIEHS) are AC50 and outcome values, retold here.

Read-out in test [1]: Collagen I, COL1A1 (gene 1277)
The test can be described thus: BSK_MyoF_CollagenI: BioMAP Diversity Plus: MyoF Assay for Collagen I Biomarker Activity (AID 2284238). Particulars: primary human lung fibroblasts. A digest of the protocol:
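ELISA readout of Collagen I after 24 h chemical treatment of primary human lung fibroblast cultures; gain of signal scored relative to DMSO vehicle baseline.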

Read-out in test [2]: Collagen III, COL3A1 (gene 1281)
The experiment in a line: BSK_MyoF_CollagenIII: BioMAP Diversity Plus: MyoF Assay for Collagen III Biomarker Activity (AID 2284239). The settings on record: primary human lung fibroblasts. A digest of the protocol:
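Lung fibroblast culture; 24 h compound exposure; collagen III by ELISA; gain-of-signal fit vs DMSO baseline.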

The nature of test [3]: CCTE_Mundy_HCI_hNP1_Casp3_7: CCTE's Caspase-Glo 3/7 Assay in human neuroprogenitor cells for Apoptosis, Mundy Lab (AID 2284240). The procedure, abridged: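 Luminescent caspase-3/7 readout, 26.5 h post-dose, in human neural progenitor cells from WA09 embryonic stem cells. Cells grew 40–44 h at 37 °C, 5% CO2 before chemical addition. Activity analysed as signal increase over DMSO baseline.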

Test [4] in a line: CCTE_Mundy_HCI_hNP1_CellTiter: CCTE's Cell Titer-Glo 2 Assay in human neuroprogenitor cells for Viability, Mundy Lab (AID 2284241; active = hit-call score of the fitted dose curve at least 0.9, where 1 is the maximum). The procedure, abridged: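 Viability read as luminescent ATP content (CellTiter-Glo, 30 min room temperature) twenty-four hours after dosing, relative to DMSO. Cells: WA09-derived hNP1 neuroprogenitors on poly-L-ornithine/laminin, plated 40 to 44 hours before chemical.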
A general note: In ATP-based viability assays light output follows the ATP content of the culture.

Read-out in test [5]: Interleukin 17F (IL17F), IL17F (gene 112744)
The experiment in a line: BSK_BT_xIL17F: BioMAP Diversity Plus: BT Assay for Interleukin 17F (IL17F) Biomarker Activity (AID 2284243). The settings on record: primary human B cells with PBMC. A digest of the protocol: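 Secreted IL-17F, read on LumineX xMAP beads, was taken as the endpoint. Cultures combined human B cells and peripheral blood mononuclear cells, sampled 24 hours after dosing, with DMSO serving as negative control.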

Read-out in test [6]: Actin alpha 1 (ACTA1), ACTA1 (gene 58)
The experiment in a line: BSK_MyoF_ACTA1: BioMAP Diversity Plus: MyoF Assay for Actin alpha 1 (ACTA1) Biomarker Activity (AID 2284244). Particulars: primary human lung fibroblasts. The procedure, abridged:
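Lung fibroblasts, human primary, 24 h compound exposure → a-SMA ELISA. Positive-direction fit vs DMSO control.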

Read-out in test [7]: Interleukin 2 (IL2), IL2 (gene 3558)
The experiment in a line: BSK_BT_xIL2: BioMAP Diversity Plus: BT Assay for Interleukin 2 (IL2) Biomarker Activity (AID 2284245). Particulars: primary human B cells with PBMC. A digest of the protocol:
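B cell + PBMC co-culture (human primary), compound added, 24 h incubation; secreted IL-2 measured multiplexed on Luminex xMAP; gain-of-signal fit vs DMSO.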

Read-out in test [8]: Basic fibroblast growth factor (bFGF), FGF2 (gene 2247)
The test can be described thus: BSK_MyoF_bFGF: BioMAP Diversity Plus: MyoF Assay for Basic fibroblast growth factor (bFGF) Biomarker Activity (AID 2284246). The settings on record: primary human lung fibroblasts. A digest of the protocol: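 ELISA-measured bFGF level serves as the read-out, taken 24 h after chemical dosing of human lung fibroblasts. Values represent signal gain over the DMSO negative control.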

Read-out in test [9]: Collagen IV, COL4A1 (gene 1282)
The test can be described thus: BSK_MyoF_CollagenIV: BioMAP Diversity Plus: MyoF Assay for Collagen IV Biomarker Activity (AID 2284247). The settings on record: primary human lung fibroblasts. A digest of the protocol:
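Steps: dose human lung fibroblasts; culture 24 h; quantify Collagen IV by ELISA; fit increase versus DMSO control. Parallel SRB total-protein staining (0.1% SRB after 10% TCA fixation, 560 nm) tracks overt cytotoxicity.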

Read-out in test [10]: Monokine induced gamma interferon (MIG), CXCL9 (gene 4283)
The test can be described thus: BSK_KF3CT_MIG: BioMAP Diversity Plus: KF3CT Assay for Monokine induced gamma interferon (MIG) Biomarker Activity (AID 2284248). The settings on record: primary human keratinocytes with fibroblasts. The procedure, abridged:
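ELISA read-out of MIG after 24 h chemical exposure of human skin primary co-culture (keratinocytes, foreskin fibroblasts). Gain of signal relative to DMSO negative control was analysed.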

Read-out in test [11]: Vascular cell adhesion molecule 1 (VCAM1), VCAM1 (gene 7412)
The experiment in a line: BSK_BF4T_VCAM1: BioMAP Diversity Plus: BF4T Assay for Vascular cell adhesion molecule 1 (VCAM1) Biomarker Activity (AID 2284249). Particulars: primary human bronchial epithelial cells with fibroblasts. The procedure, abridged: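 Human bronchial epithelial cell and dermal fibroblast co-culture exposed 24 h. VCAM-1 measured by ELISA; parallel SRB total-protein staining for cytotoxicity. Fitted in positive direction relative to DMSO.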

Read-out in test [12]: Collagen I, COL1A1 (gene 1277)
The experiment in a line: BSK_hDFCGF_CollagenI: BioMAP Diversity Plus: hDFCGF Assay for Collagen I Biomarker Activity (AID 2284250). Particulars: primary human foreskin fibroblasts. A digest of the protocol:
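Human skin primary fibroblasts dosed with test chemical, harvested at 24 h, Collagen I quantified by ELISA; parallel SRB staining (0.1% SRB after 10% TCA fixation, 560 nm) tracked cytotoxicity.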

Read-out in test [13]: Interferon-inducible T-cell alpha chemoattractant (ITAC), CXCL11 (gene 6373)
The test can be described thus: BSK_hDFCGF_ITAC: BioMAP Diversity Plus: hDFCGF Assay for Interferon-inducible T-cell alpha chemoattractant (ITAC) Biomarker Activity (AID 2284251). The settings on record: primary human foreskin fibroblasts. A digest of the protocol: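 Primary human foreskin fibroblasts (hDFCGF system) treated for 24 h; I-TAC quantified by ELISA. Gain-direction fitting versus DMSO; parallel SRB staining of total protein flagged overt cytotoxicity.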

Read-out in test [14]: Plasminogen activator inhibitor-1 (PAI1), SERPINE1 (gene 5054)
The test can be described thus: BSK_KF3CT_PAI1: BioMAP Diversity Plus: KF3CT Assay for Plasminogen activator inhibitor-1 (PAI1) Biomarker Activity (AID 2284252). Particulars: primary human keratinocytes with fibroblasts. A digest of the protocol:
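ELISA read-out of PAI-1 taken 24 h after chemical treatment of a human skin primary co-culture of keratinocytes and foreskin fibroblasts. Increases over DMSO-treated wells defined activity.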

Read-out in test [15]: Monocyte Chemoattractant Protein-1 (MCP1), CCL2 (gene 6347)
The test can be described thus: BSK_IMphg_MCP1: BioMAP Diversity Plus: IMphg Assay for Monocyte Chemoattractant Protein-1 (MCP1) Biomarker Activity (AID 2284253). Particulars: primary human endothelial cells with macrophages. The procedure, abridged:
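Human venular endothelial cells co-cultured with macrophages; MCP-1 measured by ELISA 24 hours post-dose and fitted against DMSO. Cytotoxicity monitored by SRB total-protein staining in parallel cultures.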

The nature of test [16]: TAMU_PeakParms_SingleDonor1434_QT: Texas A&M University (TAMU) 1.5-hr Human Induced Pluripotent Stem Cell (iPSC)-derived Cardiomyocytes Calcium (Ca+2) Flux Assay for Cardiotoxicity: QT (decay-rise ratio) (AID 2284235; active = hit-call score of the fitted dose curve at least 0.9, where 1 is the maximum). The procedure, abridged: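 iPSC-derived cardiomyocytes (single donor 1434) dosed at 0.2, 1, 10, 100 uM final in 0.5% DMSO, 90 min at 37C. Ca2+ flux fluorescence decay/rise ratio; EC05 (5% increase versus DMSO) as POD, excluding beat-arrest and severe-notch data.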

Test [17] in a line: CCTE_Mundy_HCI_Cortical_NOG_NeuronCount: CCTE's Neurite Outgrowth Assay in rat cortical cells for Neuron Count, Mundy Lab (AID 2284236; active = hit-call score of the fitted dose curve at least 0.9, where 1 is the maximum;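 note: neurons counted by imaging betaIII-tubulin and Hoechst stained cortical cells; cells exposed to compound for about 48 hours before fixation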). The procedure, abridged:
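Read-out: neuron number by high-content imaging of betaIII-tubulin (Alexa Fluor-488) and Hoechst-labelled rat primary cortical cells.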

Test [18] is described as follows: CCTE_Mundy_HCI_Cortical_Synap_Neur_Matur_NeuronCount: CCTE's Synaptogenesis and Neurite Maturation Assay in rat cortical cells for Neuron Count, Mundy Lab (AID 2284242; active = hit-call score of the fitted dose curve at least 0.9, where 1 is the maximum). The procedure, abridged:
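Neuron number was scored by automated high-content imaging of Hoechst- and MAP2-labelled rat primary cortical cells. Glial growth was arrested with AraC at DIV 5, compounds were applied from DIV 7, and cultures ended at DIV 12.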

Several values for one entry are separate records, joined by “and”; a condition that tells them apart may be missing. Equal entries are not always repeated. Records with an inconclusive call do not appear. Some compounds were tested as several samples or in several runs, with calls that do not always agree. Activity calls are given as the source filed them. Rule for the calls, unless noted: active = hit-call score of the fitted dose curve at least 0.9, where 1 is the maximum; inactive = score below 0.9.

`OCCC(F)(F)C(F)(F)C(F)(F)C(F)(F)C(F)(F)C(F)(F)C(F)(F)C(F)(F)F`: the AC50 in [1] is 19.8 µM (active) and 17.2 µM (active); in test [2], 14.5 µM (active) and 10 µM (active); in test [5], 22.9 µM (active) and 36.3 µM (active); in [6], 14.6 µM (active) and 15.1 µM (active); in test [7] it was 23.6 µM (active) and 28.4 µM (active); in test [8], 17.4 µM (active) and 10.7 µM (active). Moreover, the AC50 was 21.4 µM (active) and 23.7 µM (active) in test [10]; 8.57 µM (active) and 8 µM (active) in test [11]; 17.8 µM (active) in test [12]; 12.4 µM (active) in test [13]; 15.1 µM (active) and 15.7 µM (active) in test [14]; 49.6 µM (active) and 45.9 µM (active) in [15]. Also, the compound was classed as inactive in test [3], in [4], in [9] and in [12].
Take `FC(F)(I)C(F)(F)C(F)(F)C(F)(F)C(F)(F)C(F)(F)I`: the AC50 was 4.42 µM (active) [middle of 5 runs] in test [1]; 4.38 µM (active) [middle of 5 runs] in test [2]; 8.27 µM (active) [middle of 5 runs] in test [8]; 9.38 µM (active) [middle of 5 runs] in test [10]; 6.79 µM (active) [middle of 5 runs] in [11]; 14 µM (active) and 10.1 µM (active) in [12]. Also, the AC50 in test [13] was 5.16 µM (active) [middle of 5 runs]; in test [14], 6.91 µM (active) [middle of 5 runs]; in test [15], 39.8 µM (active) [middle of 5 runs]. In addition, the outcome in test [9] and in test [12] was inactive.
As to `C=C(C)C(=O)OCCC(F)(F)C(F)(F)C(F)(F)C(F)(F)C(F)(F)C(F)(F)F`, the outcome in [1], in [2], in test [3], in test [4], in [5] and in [6] was inactive. In addition, the outcome in test [7], in test [8], in test [9], in test [10], in [11] and in test [12] was inactive. The result in test [13], in [14] and in test [15] was inactive.
For `c1ccc2c(c1)Cc1ccccc1-2`, the result in [16] was inactive.
For the compound `CC1=C(/C=C/C(C)=C/C=C/C(C)=C/C(=O)O)C(C)(C)CCC1`, the compound was called inactive in test [17], in test [3] and in test [18].
`CN1CCC[C@H]1c1cccnc1`: the outcome in [17] and in [3] was inactive.
For the compound `CCCCCCCCCCCCCC[N+](C)(C)C`, the AC50 in [1] is 1.5 µM (active); in [2], 1.85 µM (active); in test [5] it was 2.26 µM (active); in test [6], 2.31 µM (active); in [7], 1.67 µM (active); in test [8], 4.65 µM (active). Also, the AC50 in test [9] is 5.43 µM (active).
Consider `c1ccc2c(c1)ccc1ccccc12`, for which the outcome in [16] was inactive.
As to `c1ccc2cc3c(ccc4ccccc43)cc2c1`, the result in test [16] was inactive.

The term AC50 denotes the concentration giving half of the maximal activity seen.
